Drawing on PubChem BioAssay (NCATS), this text covers Potency for 18 compounds.

Unmarked numbers belong to inactive results. Records with an inconclusive call do not appear. Calls of active or inactive are those of the source. Unless noted, calls follow the shape of the dose curve; as a rule, active = well fitted curve in the direction sought with a large enough effect; inconclusive = small, poorly fitted or top-dose-only effect, or another doubt; inactive = no such curve, though single readings can be large; an effect the other way counts as inactive or inconclusive.

The subject of experiment [1] is Zika virus NS2B-NS3 protease (linked construct). Nature of the experiment: Primary screen NINDS Rhodamine qHTS for Zika virus inhibitors (AID 1347160). Also: nearly all actives have a fitted effect of over 55% in size. A digest of the protocol:
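Kinetic fluorescence (Ex 480 nm, Em 540 nm) over 15 min with 1.5 microM Rhodamine110 peptide and 25 nM linked protease.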
In general terms: qHTS replaces the single test concentration by a dilution series.

Experiment [2] can be described thus: OV-KATE Cancer Cell Toxicity qHTS against the NCATS CANVASS Library (AID 1347345). The gist of the method:
(§1)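 In this cytotoxicity screen, 1000 cells per well rested 4 hours, then received compound (11 concentrations) for a 72-hour incubation; an ATP-dependent luminescent signal (CellTiter-Glo) was the endpoint.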

Experiment [3] is described as follows: OV-SAHO Cancer Cell Toxicity qHTS against the NCATS CANVASS Library (AID 1347348). Also: nearly all actives have a fitted effect of over 55% in size. The gist of the method: as §1
Experiment [4] in a line: COV-362 Cancer Cell Toxicity qHTS against the NCATS CANVASS Library (AID 1347352). The gist of the method:
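Luminescent ATP read-out (CellTiter-Glo, 15min at room temperature) measures survival after cells face an 11-point compound series for 72 hours at 37 degrees C/5% CO2.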

The nature of experiment [5]: G06 Cancer Cell Toxicity qHTS against the NCATS CANVASS Library (AID 1347368). Also: nearly all actives have a fitted effect of over 60% in size. A digest of the protocol: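 Dog G06 glioma line, 500 cells/well; cpds pin-transferred, 11-pt; 72 hr, 37C/5% CO2; CellTiterGlo luminescence (ATP) endpoint.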
Experiment [6] can be described thus: Panc-1005 Cancer Cell Toxicity qHTS against the NCATS CANVASS Library (AID 1347349). Also: nearly all actives have a fitted effect of over 60% in size. A digest of the protocol: as §1
Experiment [7] is described as follows: SW1088 Cancer Cell Toxicity qHTS against the NCATS CANVASS Library (AID 1347350). Also: nearly all actives have a fitted effect of over 75% in size. A digest of the protocol: as §1
Experiment [8] in a line: qHTS for Antimalaria activity screened against the NCATS CANVASS Library (AID 1347380). Also: nearly all actives have a fitted effect of over 40% in size. The gist of the method:
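Dd2 strain, infected erythrocytes 2.5% Hct final / 0.3% parasitemia. 11-pt qHTS titration, 72 h, 37C, 5% O2, 5% CO2. Lysis buffer + SYBR Green, 18 h, fluorescence 485/535 nm.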

The nature of experiment [9]: UWB1.289 Cancer Cell Toxicity qHTS against the NCATS CANVASS Library (AID 1347347). Also: nearly all actives have a fitted effect of over 60% in size. A digest of the protocol: as §1
Experiment [10] has as its target Glucocorticoid receptor (Homo sapiens) (UniProt P04150). Nature of the experiment: GR-GFP Redistribution (AID 450;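 active = compounds whose dose series gives a full or clear partial fitted curve of increased nuclear translocation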). As to conditions: U2OS GR-GFP nuclear translocation, laser cytometry, 2 h.
Potency is read from the fitted curve at half-maximal effect.

Chain of Glucocorticoid receptor (Homo sapiens) (P04150 whole entry, looked up): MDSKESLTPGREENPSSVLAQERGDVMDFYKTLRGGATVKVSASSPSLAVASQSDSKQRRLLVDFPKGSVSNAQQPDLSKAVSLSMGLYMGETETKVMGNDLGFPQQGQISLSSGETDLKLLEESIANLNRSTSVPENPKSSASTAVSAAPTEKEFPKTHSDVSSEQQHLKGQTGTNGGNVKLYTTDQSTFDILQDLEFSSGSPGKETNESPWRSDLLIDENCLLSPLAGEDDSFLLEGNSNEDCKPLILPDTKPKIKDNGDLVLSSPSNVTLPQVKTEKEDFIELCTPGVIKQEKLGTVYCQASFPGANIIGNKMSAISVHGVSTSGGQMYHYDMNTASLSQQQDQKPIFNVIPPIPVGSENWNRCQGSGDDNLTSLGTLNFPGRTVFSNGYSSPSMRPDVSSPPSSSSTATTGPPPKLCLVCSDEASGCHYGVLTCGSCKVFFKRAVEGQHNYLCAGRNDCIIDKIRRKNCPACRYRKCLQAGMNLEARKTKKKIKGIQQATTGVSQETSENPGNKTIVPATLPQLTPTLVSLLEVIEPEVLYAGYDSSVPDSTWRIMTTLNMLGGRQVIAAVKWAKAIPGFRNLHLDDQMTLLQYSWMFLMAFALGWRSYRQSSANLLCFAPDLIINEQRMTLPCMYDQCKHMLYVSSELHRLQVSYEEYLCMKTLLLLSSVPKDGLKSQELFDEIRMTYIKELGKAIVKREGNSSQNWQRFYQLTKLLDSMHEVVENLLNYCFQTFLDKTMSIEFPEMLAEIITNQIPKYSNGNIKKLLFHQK

With `CO[C@H]1C[C@H](O[C@H]2[C@@H](O)C[C@H](O[C@H]3CC[C@]4(C=O)[C@H]5CC[C@]6(C)C(C7=CC(=O)OC7)CC[C@]6(O)[C@@H]5CC[C@]4(O)C3)O[C@@H]2C)O[C@H](C)[C@H]1O[C@H]1C[C@@H](OC)[C@@H](O[C@@H]2O[C@H](CO)[C@@H](O)[C@H](O)[C@H]2O)[C@@H](C)O1` (stereo not given in full), the Potency in experiment [1] was 44000 nM (active); in [2] it was 265 nM (active); in experiment [4], 374 nM (active); in [5], 264 nM (active). Further, the Potency entry in experiment [3] was “inactive”.

In the case of `CCC(=O)N[C@@H](C[C@H](C)C(Cl)(Cl)Cl)C(=O)N1C(=O)C=C(OC)[C@@H]1C[C@H](C)C(Cl)Cl`, the Potency entry in experiment [2], in experiment [6], in [4] and in experiment [5] was “inactive” in each case.

With `C=C[C@H]1CN2CCc3c([nH]c4cccc(OC)c34)[C@@H]2C[C@@H]1/C(=C\OC)C(=O)OC`, the Potency result in experiment [1], in [2] and in experiment [6] was “inactive” each time.

Consider `CCCC[C@@H](C)/C=C1/CN2CCC[C@H]2[C@@](C)(O)[C@@H]1O`, for which the Potency result in experiment [2], in experiment [3], in [6], in [7], in [4] and in experiment [5] was “inactive” throughout. The Potency entry in experiment [8] is “inactive”.

Take `COC1C(O)C(C)OC(OC2C(Oc3cccc4c(O)c5c(=O)oc6ccc(C)c7c(=O)oc(c34)c5c67)OC(C)C(O)C2O)C1O` (stereo not given): the Potency was 16800 nM (active) in experiment [6] and 9350 nM (active) in experiment [5]. Moreover, the Potency result in experiment [7] is “inactive”.

In the case of `C/C=C(\C)C(=O)O[C@@H]1[C@@H](O)[C@@H]2O[C@H]3[C@H](O[C@@H](CCCCC)CCCCCCC(=O)CCC(=O)OC[C@@H](O2)[C@H]1OC(=O)/C=C/c1ccccc1)O[C@H](C)[C@H](OC(C)=O)[C@@H]3O`, the Potency is 188 nM (active) in experiment [2]; 594 nM (active) in experiment [9]; 74.7 nM (active) in experiment [3]; 33.5 nM (active) in [6]; 14900 nM (active) in experiment [7]; 4.7 nM (active) in experiment [5]. For the same compound, the Potency in [8] is 37.5 nM (active).

Consider `CCCCC1CC[C@H]2CCCC(CCC)N12` (stereo not given in full), for which the Potency entry in [1], in [2], in experiment [3], in [6], in experiment [7] and in [4] was “inactive” throughout. The Potency result in experiment [5] and in experiment [8] was “inactive” each time.

With `C/C=C1/CN2CC[C@@]34c5ccccc5N(C)[C@@H]3[C@@H]2C[C@@H]1[C@H]4C(=O)OC`, the Potency entry in experiment [2], in experiment [3], in experiment [4], in experiment [5] and in experiment [8] was “inactive” in each case.

`C/C=C/[C@@H]1[C@H]2C[C@@H](C)CC[C@@H]2C(C)=C[C@H]1C(=O)c1c(O)c(-c2ccc(O)cc2)c[nH]c1=O`: the Potency in [1] is 22000 nM (active); in experiment [9] it was 21100 nM (active); in experiment [3], 23600 nM (active); in experiment [7] it was 6680 nM (active).

On to `CN(C)[C@@H]1C(=O)C(C(N)=O)=C(O)[C@]2(O)C(=O)C3=C(O)c4c(O)cccc4[C@@](C)(O)[C@@H]3C[C@@H]12`, for which the Potency in experiment [10] is over 46000 nM.

On to `CO[C@H]1[C@H](O[C@H]2CC[C@]3(C=O)[C@H]4CC[C@]5(C)[C@@H](C6=CC(=O)OC6)CC[C@]5(O)[C@@H]4CC[C@]3(O)C2)O[C@H](C)[C@H](O)[C@@H]1OC`, for which the Potency is 236 nM (active) in [4] and 296 nM (active) in [5]. Besides, the Potency entry in experiment [8] was “inactive”.

Regarding `CO[C@H]([C@@H](C)[C@H]1O[C@]1(C)C[C@H](C)/C=C/C=C(\C)[C@H]1O[C@@H](CC(=O)O)CC[C@@H]1C)[C@@H](C)O`, the Potency in [9] is 18.8 nM (active); in experiment [6], 37.5 nM (active); in [5], 29.6 nM (active); in experiment [8] it was 66.6 nM (active). For the same compound, in experiment [7], the Potency result was “inactive”.

On to `O[C@H]1C=C[C@@]23CCN(Cc4cc5c(cc42)OCO5)[C@@H]3C1`, for which the Potency result in experiment [2], in experiment [3], in [6], in experiment [7], in experiment [4] and in [5] was “inactive” in each case. For the same compound, in experiment [9], the Potency was 11800 nM (active).

As for `C=CC(C)(C)[C@@]12C[C@H]3C(=O)N/C(=C/c4cnc[nH]4)C(=O)N3[C@@H]1Nc1ccccc12`, the Potency result in [2], in experiment [9], in [3], in experiment [6], in experiment [7] and in [4] was “inactive” in each case. The Potency result in [5] is “inactive”. For the same compound, the Potency in experiment [8] is 298 nM (active).

As to `C[C@]12CCC3[C@@H](CC[C@@H]4C[C@@H](O)CC[C@]34CO)[C@@]1(O)CC[C@@H]2C1=CC(=O)OC1` (stereo not given in full), the Potency in experiment [9] was 1180 nM (active); in experiment [3] it was 2360 nM (active); in experiment [4], 1880 nM (active); in [5] it was 1870 nM (active). The Potency entry in experiment [8] is “inactive”.

Regarding `CO[C@@]12c3c(C)cc(O)c4c(=O)occ(c34)C(=O)[C@@H]1[C@]13COC(=O)c4c(O)cc(C)c(c41)C(=O)[C@H]2[C@@H]3OC(C)=O`, the Potency in experiment [1] is 3110 nM (active); in experiment [9], 5940 nM (active); in experiment [7], 18800 nM (active); in experiment [8] it was 7.5 nM (active). Further, the Potency entry in experiment [2], in experiment [3], in experiment [6], in experiment [4] and in experiment [5] was “inactive” in each case.

As for `COC1=C(C2=C(OC)C(=O)c3cc4c(c(O)c3C2=O)C(=O)O[C@H](C)C4)C(=O)c2c(cc3c(c2O)C(=O)O[C@H](C)C3)C1=O`, the Potency is 3300 nM (active) in experiment [1] and 3140 nM (active) in experiment [7]. For the same compound, the Potency result in experiment [2], in experiment [3], in [4], in experiment [5] and in [8] was “inactive” each time.

Take `CC[C@H]1CN2CCc3c([nH]c4cccc(OC)c34)[C@@H]2C[C@@H]1/C(=C\OC)C(=O)OC`: the Potency in experiment [1] was 24700 nM (active). Moreover, the Potency entry in experiment [2], in experiment [4] and in [8] was “inactive” each time.
